Reference: the supplement of paper PMC6658780
Where a name gives a salt, the structure may show the parent alone. ± gives the standard deviation of the averaged measurements.

system: Klebsiella pneumoniae NCTC-13439; assay: percent growth inhibition of drug alone vs DMSO control; higher = more growth inhibition; details: antibiotic (0.125x MIC): none (0.1% DMSO); 20 µM

Compound	percent growth inhibition of drug alone [%]
C[C@H](N)[C@H](O)c1cccc(O)c1 [Metaraminol bitartrate]	-0.507 ± 15
N=C(NCCCCCCNC(=N)NC(=N)Nc1ccc(Cl)cc1)NC(=N)Nc1ccc(Cl)cc1 [Chlorhexidine]	57.6 ± 4.2
Cc1nc2n(c(=O)c1CCN1CCC(c3noc4cc(F)ccc34)CC1)CCCC2 [Risperidone]	-6.94 ± 7.8
C#C[C@]1(OC(C)=O)CC[C@H]2[C@@H]3CCC4=CC(=NO)CC[C@@H]4[C@H]3CC[C@@]21CC (mixture of isomers) [Norgestimate]	-14.2 ± 4.9
Cc1c(F)c(N2CCNC(C)C2)cc2c1c(=O)c(C(=O)O)cn2C1CC1 (stereo not given) [Grepafloxacin]	23.5 ± 9.9
COc1ccc(OC)c(C(O)CNC(=O)CN)c1 (stereo not given) [Midodrine hydrochloride]	-4.02 ± 9.3
CC(=O)CCCCn1c(=O)c2c(ncn2C)n(C)c1=O [Pentoxifylline]	2.73 ± 3.2
NC(=O)N/N=C/c1ccc([N+](=O)[O-])o1 [Nitrofural]	11.8 ± 8.7
NC1CCN(c2nc3c(cc2F)c(=O)c(C(=O)O)cn3-c2ccc(F)cc2F)C1 (stereo not given) [Tosufloxacin hydrochloride]	99.38 ± 0.74
O=C(OCC(O)CO)c1ccccc1Nc1ccnc2cc(Cl)ccc12 (stereo not given) [Glafenine hydrochloride]	3.73 ± 17
